Laboratory results as given in PubChem BioAssay (EPA / NIEHS).
Records with an inconclusive call do not appear. Activity calls are given as the source filed them. The calls were made as follows, unless noted: active = hit-call score of the fitted dose curve at least 0.9, where 1 is the maximum; inactive = score below 0.9.

Experiments:
[1] = target: Paired box protein Pax-6 (Homo sapiens) (UniProt P26367); test: ATG_Pax6_CIS: Attagene CIS-FACTORIAL HepG2 Assay for human Paired Box 6 (PAX6) (AID 2282956); conditions: HepG2 CIS-FACTORIAL PAX6 reporter transcription, RNA readout; actives raise or lower the signal
Sequence of Paired box protein Pax-6 (Homo sapiens) (P26367 whole entry, looked up): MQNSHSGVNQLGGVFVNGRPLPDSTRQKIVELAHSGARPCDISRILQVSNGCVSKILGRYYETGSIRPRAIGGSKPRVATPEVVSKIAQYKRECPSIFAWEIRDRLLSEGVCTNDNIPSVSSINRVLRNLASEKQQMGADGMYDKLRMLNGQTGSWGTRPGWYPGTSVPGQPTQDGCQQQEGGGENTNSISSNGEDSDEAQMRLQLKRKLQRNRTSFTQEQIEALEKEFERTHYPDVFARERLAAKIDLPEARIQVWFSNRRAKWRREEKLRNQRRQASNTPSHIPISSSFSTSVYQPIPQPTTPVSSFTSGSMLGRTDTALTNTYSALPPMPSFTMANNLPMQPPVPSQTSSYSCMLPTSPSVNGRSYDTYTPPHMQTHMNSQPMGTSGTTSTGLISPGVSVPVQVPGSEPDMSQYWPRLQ
How it was run: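 Fluorescent RT-PCR products separated by capillary electrophoresis report PAX6-linked promoter mRNA in HepG2 cells 24 h post-dose. Curves fitted bidirectionally, DMSO as negative control.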

[2] = ATG_PXRE_CIS: Attagene CIS-FACTORIAL HepG2 Assay for human Pregnane X Receptor Element (PXRE) (AID 2282957); conditions: HepG2 Attagene CIS-FACTORIAL PXRE reporter, mRNA; actives raise or lower the signal
How it was run: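 Reporter transcripts under endogenous PXR-responsive cis-regulation quantified from total RNA of transfected HepG2 cells 24 h post-dosing, via RT-PCR with fluorescent primer extension and capillary electrophoresis. Gain or loss of signal fitted against DMSO baseline.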

[3] = ATG_PPRE_CIS: Attagene CIS-FACTORIAL HepG2 Assay for human Peroxisome Proliferator-activated Response Element (PPRE) (AID 2282958); conditions: HepG2 PPRE cis-element reporter, Attagene transcription factor profiling; actives raise or lower the signal
How it was run: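 Read-out: fluorescent reporter mRNA fragments resolved by capillary electrophoresis after RT-PCR. HepG2 cells carried transiently transfected PPRE-driven cis reporter constructs and were dosed for 24 h; gain or loss of signal fitted relative to DMSO.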

[4] = ATG_RORE_CIS: Attagene CIS-FACTORIAL HepG2 Assay for human RAR-related Orphan Receptor Element (RORE) (AID 2282959); conditions: HepG2 Attagene cis-factorial RORE reporter, mRNA; actives raise or lower the signal
How it was run: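 Readout: fluorescent reporter mRNA by RT-PCR plus capillary electrophoresis, 24 h after dosing transfected HepG2 cells. Endogenous transcription factor activity on a cis promoter element is measured. Gain or loss of signal fitted against DMSO.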

[5] = ATG_Sox_CIS: Attagene CIS-FACTORIAL HepG2 Assay for human SRY-box transcription factor (SOX) (AID 2282960); conditions: HepG2 Attagene cis-factorial SOX reporter, mRNA; actives raise or lower the signal
How it was run: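 Read-out: fluorescent RT-PCR products of SOX1-linked reporter transcripts resolved by capillary electrophoresis, fitted bidirectionally against DMSO. Transiently transfected HepG2 cells, 24 h after chemical exposure, endogenous transcription factor activity.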

[6] = target: Transcription factor Sp1 (Homo sapiens) (UniProt P08047); test: ATG_Sp1_CIS: Attagene CIS-FACTORIAL HepG2 Assay for human Specificity Protein 1 (Sp1) (AID 2282961); conditions: HepG2 Sp1 cis-reporter transcription, actives raise or lower the signal
Sequence of Transcription factor Sp1 (Homo sapiens) (P08047 whole entry, looked up): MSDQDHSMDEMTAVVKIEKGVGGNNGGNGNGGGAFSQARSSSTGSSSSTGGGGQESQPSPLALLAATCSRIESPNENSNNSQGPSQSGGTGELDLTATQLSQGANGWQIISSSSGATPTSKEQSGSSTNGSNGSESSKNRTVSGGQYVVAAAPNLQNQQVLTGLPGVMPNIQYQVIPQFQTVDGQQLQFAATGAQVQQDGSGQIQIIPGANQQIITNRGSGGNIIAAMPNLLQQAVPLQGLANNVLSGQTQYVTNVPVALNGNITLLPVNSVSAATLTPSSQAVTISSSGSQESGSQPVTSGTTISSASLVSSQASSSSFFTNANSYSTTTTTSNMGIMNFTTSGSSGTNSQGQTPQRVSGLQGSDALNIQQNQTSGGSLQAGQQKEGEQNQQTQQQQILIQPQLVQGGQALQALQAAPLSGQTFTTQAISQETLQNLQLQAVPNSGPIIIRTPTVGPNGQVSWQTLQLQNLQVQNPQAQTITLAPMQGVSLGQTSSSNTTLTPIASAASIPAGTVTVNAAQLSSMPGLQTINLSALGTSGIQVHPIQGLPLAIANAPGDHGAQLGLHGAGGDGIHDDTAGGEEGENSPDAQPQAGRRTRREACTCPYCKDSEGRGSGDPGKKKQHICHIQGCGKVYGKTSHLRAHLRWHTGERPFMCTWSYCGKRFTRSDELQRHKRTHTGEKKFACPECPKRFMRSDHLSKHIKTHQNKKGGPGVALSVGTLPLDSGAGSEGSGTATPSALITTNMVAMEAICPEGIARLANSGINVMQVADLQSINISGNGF
How it was run: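 Read-out: fluorescence of 6-FAM-labeled, HpaI-digested RT-PCR products separated by capillary electrophoresis. HepG2 cells carried transfected cis-element reporter units and were exposed to chemicals for 24 h; gain or loss of signal fitted relative to DMSO.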

[7] = ATG_SREBP_CIS: Attagene CIS-FACTORIAL HepG2 Assay for human Sterol Regulatory Element Binding (SREBP) (AID 2282962); conditions: HepG2 Attagene cis-factorial SREBP reporter, mRNA; actives raise or lower the signal
How it was run: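 Endogenous factor activity is measured in HepG2 through multiplexed reporter units under cis-element control. Following a 24 h incubation, reporter transcripts are reverse-transcribed, PCR-amplified and sized by capillary electrophoresis; activity is fitted in both directions relative to DMSO.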

[8] = target: Signal transducer and activator of transcription 3 (Homo sapiens) (UniProt P40763); test: ATG_STAT3_CIS: Attagene CIS-FACTORIAL HepG2 Assay for human Signal Transducer and Activator of Transcription 3 (STAT3) (AID 2282963); conditions: HepG2, Attagene cis-factorial STAT3 reporter transcription; actives raise or lower the signal
Sequence of Signal transducer and activator of transcription 3 (Homo sapiens) (P40763 whole entry, looked up): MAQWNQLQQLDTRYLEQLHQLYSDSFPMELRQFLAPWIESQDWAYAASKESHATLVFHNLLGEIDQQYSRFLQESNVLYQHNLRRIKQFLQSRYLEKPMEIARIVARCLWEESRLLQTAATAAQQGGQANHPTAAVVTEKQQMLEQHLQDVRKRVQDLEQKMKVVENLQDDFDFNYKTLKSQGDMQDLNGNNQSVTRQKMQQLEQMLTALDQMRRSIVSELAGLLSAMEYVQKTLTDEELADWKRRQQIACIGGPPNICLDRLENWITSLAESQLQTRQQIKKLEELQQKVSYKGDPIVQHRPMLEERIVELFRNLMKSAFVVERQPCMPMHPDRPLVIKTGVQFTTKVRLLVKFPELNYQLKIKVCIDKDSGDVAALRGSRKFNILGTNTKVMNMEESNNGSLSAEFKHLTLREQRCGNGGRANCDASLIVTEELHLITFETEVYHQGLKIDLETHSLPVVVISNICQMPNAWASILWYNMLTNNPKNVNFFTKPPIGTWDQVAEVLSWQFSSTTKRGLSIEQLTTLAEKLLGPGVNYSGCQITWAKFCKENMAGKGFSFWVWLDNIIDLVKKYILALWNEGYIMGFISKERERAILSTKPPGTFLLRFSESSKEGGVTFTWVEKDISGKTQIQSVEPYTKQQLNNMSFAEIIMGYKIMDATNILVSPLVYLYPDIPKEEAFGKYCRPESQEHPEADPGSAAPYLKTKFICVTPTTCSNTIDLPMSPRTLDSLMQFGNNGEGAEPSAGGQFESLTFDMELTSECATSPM
How it was run: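 Readout is reporter transcript quantified by RT-PCR and capillary electrophoresis, with 6-FAM primer extension and HpaI digestion. Total RNA is taken 24 h after dosing transiently transfected HepG2 carrying cis-regulated reporter units. Bidirectional fit against DMSO.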

[9] = ATG_TA_CIS: Attagene CIS-FACTORIAL HepG2 Assay for human TA Basal Promoter (AID 2282964); conditions: HepG2 Attagene CIS-factorial TA basal promoter reporter; actives raise or lower the signal
How it was run: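 Multiplexed mRNA reporter assay, HepG2, 24 h. Reporter cDNA amplified, 6-FAM primer-extended, HpaI-cut, CE-sized; DMSO = negative control and baseline.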

[10] = ATG_TCF_b_cat_CIS: Attagene CIS-FACTORIAL HepG2 Assay for human T-Cell-Factor with beta-catenin (TCF/b-cat) (AID 2282965); conditions: HepG2 TCF/beta-catenin cis-reporter transcription, actives raise or lower the signal
How it was run: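 Endogenous transcription factor activity is captured through cis-promoter reporter constructs transiently introduced into human HepG2 liver cells. Induced reporter mRNA is measured after 24 h and fitted bidirectionally relative to DMSO.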

[11] = ATG_TAL_CIS: Attagene CIS-FACTORIAL HepG2 Assay for human TAL Basal Promoter (AID 2282966); conditions: HepG2 Attagene cis-factorial TAL promoter reporter; actives raise or lower the signal;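 also: background control endpoint measuring basal TAL promoter reporter mRNA not a specific factor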
How it was run: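 Background-control endpoint: basal TAL promoter reporter transcripts in transiently transfected HepG2, measured 24 h after dosing. Read-out by RT-PCR with fluorescent primer extension and capillary electrophoresis; gain or loss of signal fitted relative to DMSO.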

[12] = ATG_VDRE_CIS: Attagene CIS-FACTORIAL HepG2 Assay for human Vitamin D Receptor Element (VDRE) (AID 2282968); conditions: HepG2 VDRE cis-reporter transcription, actives raise or lower the signal
How it was run: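 Readout is VDRE-driven reporter mRNA reflecting endogenous factor activity in human HepG2 cells, sampled 24 h post-dose. Quantification used labelled RT-PCR products separated by capillary electrophoresis; bidirectional analysis relative to DMSO.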

[13] = target: Estrogen receptor (Homo sapiens) (UniProt P03372); test: ATG_ERa_TRANS: Attagene TRANS-FACTORIAL HepG2 Assay for human Estrogen Receptor alpha (ERa) (AID 2282970; active = hit-call score of the fitted dose curve at least 0.9, where 1 is the maximum); conditions: HepG2 Attagene TRANS ERa GAL4 reporter, mRNA
Sequence of Estrogen receptor (Homo sapiens) (P03372 whole entry, looked up, the tested form may be a part): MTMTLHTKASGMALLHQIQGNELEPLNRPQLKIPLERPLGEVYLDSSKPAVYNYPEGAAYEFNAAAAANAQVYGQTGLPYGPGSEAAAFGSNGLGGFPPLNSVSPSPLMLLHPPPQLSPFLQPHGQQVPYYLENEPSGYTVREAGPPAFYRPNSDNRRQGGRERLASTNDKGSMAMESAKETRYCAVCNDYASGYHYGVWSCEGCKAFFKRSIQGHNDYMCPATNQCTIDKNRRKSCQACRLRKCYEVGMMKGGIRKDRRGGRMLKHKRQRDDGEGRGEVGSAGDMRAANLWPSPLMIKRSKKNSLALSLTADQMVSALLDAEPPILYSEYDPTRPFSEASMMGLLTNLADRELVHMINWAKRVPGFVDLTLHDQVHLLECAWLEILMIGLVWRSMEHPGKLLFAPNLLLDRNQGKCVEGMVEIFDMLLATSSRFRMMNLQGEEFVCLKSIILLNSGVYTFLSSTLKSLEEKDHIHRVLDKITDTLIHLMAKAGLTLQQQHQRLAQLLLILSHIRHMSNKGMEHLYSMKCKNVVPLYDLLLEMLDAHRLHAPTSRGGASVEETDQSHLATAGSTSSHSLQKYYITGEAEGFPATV
How it was run: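 Reporter transcripts were measured 24 h after dosing by RT-PCR with fluorescent primer extension and capillary electrophoresis. The system is transiently transfected HepG2 expressing exogenous NR-Gal4 chimeras driving GAL4-UAS reporters; DMSO is the baseline.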

[14] = target: X-box-binding protein 1 (Homo sapiens) (UniProt P17861); test: ATG_Xbp1_CIS: Attagene CIS-FACTORIAL HepG2 Assay for human X-box Binding Protein 1 (XBP1) (AID 2282972); conditions: HepG2 XBP1 cis-element reporter, Attagene multiplex; actives raise or lower the signal
Sequence of X-box-binding protein 1 (Homo sapiens) (P17861 whole entry, looked up): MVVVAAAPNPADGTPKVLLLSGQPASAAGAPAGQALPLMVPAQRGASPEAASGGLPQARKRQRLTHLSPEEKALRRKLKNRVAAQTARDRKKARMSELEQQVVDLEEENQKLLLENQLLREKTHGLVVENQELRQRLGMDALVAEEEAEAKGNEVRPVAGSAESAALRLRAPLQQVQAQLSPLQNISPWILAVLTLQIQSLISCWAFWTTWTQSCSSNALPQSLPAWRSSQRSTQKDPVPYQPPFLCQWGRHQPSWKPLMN
How it was run: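 Multiplexed cis-reporter readout in transfected HepG2 liver cells. Exposure lasted 24 hours. Activity in either direction was fitted against DMSO as negative control and baseline.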

[15] = ATG_M_19_TRANS: Attagene TRANS-FACTORIAL HepG2 Assay for M19 Transcription Factor (Internal Marker) (AID 2282974; active = hit-call score of the fitted dose curve at least 0.9, where 1 is the maximum); conditions: HepG2 Attagene TRANS-FACTORIAL M19 internal marker reporter
How it was run: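 24 h chemical exposure of transiently transfected HepG2 (MRTU library). RNA → oligo(dT) RT → PCR → 6-FAM labelling → HpaI cut → CE fluorescence. Positive-direction fit vs DMSO baseline; background internal-marker readout.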

[16] = ATG_GAL4_TRANS: Attagene TRANS-FACTORIAL HepG2 Assay for GAL4 (Internal Marker) (AID 2282976; active = hit-call score of the fitted dose curve at least 0.9, where 1 is the maximum); conditions: HepG2 Attagene TRANS GAL4 internal marker reporter
How it was run: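 In transfected human HepG2 liver cells dosed 24 h, GAL4 reporter mRNA serves as a baseline marker. Detection by RT-PCR with fluorescent capillary electrophoresis, activity fitted upward relative to DMSO.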

[17] = ATG_TGFb_CIS: Attagene CIS-FACTORIAL HepG2 Assay for human Transforming Growth Factor (TGF) (AID 2282967); conditions: HepG2 Attagene CIS TGFb reporter, mRNA transcription; actives raise or lower the signal
How it was run: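 Transcript-level reporter readout: HepG2 transfectants, 24 h exposure, RNA to cDNA, reporter-specific PCR, fluorescent primer extension, capillary sizing against ROX standards. Gain- or loss-of-signal relative to DMSO.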

[18] = target: Steroid hormone receptor ERR1 (Homo sapiens) (UniProt P11474); test: ATG_ERRa_TRANS: Attagene TRANS-FACTORIAL HepG2 Assay for human Estrogen-Related Receptor alpha (ERRa) (AID 2282971; active = hit-call score of the fitted dose curve at least 0.9, where 1 is the maximum); conditions: HepG2 Attagene TRANS reporter, ERRa transactivation
Sequence of Steroid hormone receptor ERR1 (Homo sapiens) (P11474 whole entry, looked up, the tested form may be a part): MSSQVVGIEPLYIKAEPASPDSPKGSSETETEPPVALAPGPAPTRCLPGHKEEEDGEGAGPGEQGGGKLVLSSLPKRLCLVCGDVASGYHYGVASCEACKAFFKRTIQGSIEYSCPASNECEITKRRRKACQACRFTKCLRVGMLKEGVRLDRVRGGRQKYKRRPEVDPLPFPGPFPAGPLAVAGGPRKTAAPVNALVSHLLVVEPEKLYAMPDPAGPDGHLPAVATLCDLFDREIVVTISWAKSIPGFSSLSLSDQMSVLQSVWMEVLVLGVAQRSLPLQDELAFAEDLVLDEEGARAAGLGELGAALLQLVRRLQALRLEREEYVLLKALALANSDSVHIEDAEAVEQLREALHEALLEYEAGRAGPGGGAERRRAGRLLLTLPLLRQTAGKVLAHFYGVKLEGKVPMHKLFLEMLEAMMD
How it was run: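 Reporter transcripts from ERRa-Gal4 chimera activity measured in transiently transfected human HepG2 cells 24 hours after dosing, using RT-PCR with 6-FAM primer extension, HpaI digestion and capillary electrophoresis; DMSO is baseline.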

Measured: AC50

CCCCCCCCCCCCOC(C)=O
not listed: [17] | [18]
inactive: all other assays above

CC1(C)CC(N)CC(C)(CN)C1 (stereo unspecified)
not listed: [12] | [15] | [16] | [18]
inactive: all other assays above

CCCCCCC(O)CCOC(C)=O (stereo unspecified)
active: [2] 18.6 µM
not listed: [3] | [15]
inactive: all other assays above

CCCCCCCCCCCCCCCCCC(=O)OCCCCCCCCCCCCCC(C)C
active: [2] 46.9 µM
not listed: [10] | [15] | [18]
inactive: all other assays above

CCCCCCCCOC(C)=O
active: [2] 73.1 µM
not listed: [3] | [13] | [16] | [18]
inactive: all other assays above

OC[C@@H](O)[C@H](O)[C@@H](O)[C@@H](O)CO
active: [2] 37.2 µM | [13] 13.8 µM
not listed: [3] | [16]
inactive: all other assays above

CC(CCO)CC(C)(C)C (stereo unspecified)
not listed: [3] | [16] | [18]
inactive: all other assays above

N#CCCCC(C#N)CCC#N (stereo unspecified)
not listed: [12] | [13] | [15]
inactive: all other assays above

CC1=CCC(C(C)(C)O)CC1 (stereo unspecified)
not listed: [4] | [14] | [16] | [18]
inactive: all other assays above

CC(C)(C)c1cccc(O)c1
active: [2] 11.5 µM | [12] 28.1 µM | [13] 14.7 µM
not listed: [4] | [15] | [16] | [17] | [18]
inactive: all other assays above

CCCCCCC(C)O (stereo unspecified)
not listed: [13] | [18]
inactive: all other assays above

c1ccc(Sc2ccccc2)cc1
active: [2] 62.7 µM | [13] 38.3 µM
not listed: [1] | [3] | [18]
inactive: all other assays above

CC(=O)CC(=O)N(C)C
not listed: [3] | [9] | [13] | [15] | [18]
inactive: all other assays above

O=C(O)c1ccco1
not listed: [3] | [4] | [10] | [16] | [18]
inactive: all other assays above

CCCC1CCOC(C)S1 (stereo unspecified)
active: [2] 54 µM
not listed: [3] | [6] | [18]
inactive: all other assays above

CC(CO)(CO)[N+](=O)[O-]
not listed: [3] | [6] | [9] | [18]
inactive: all other assays above

CC1=CC(O)CC(C)(C)C1 (stereo unspecified)
active: [2] 10.8 µM
not listed: [3] | [4] | [9] | [13] | [17]
inactive: all other assays above

O=[N+]([O-])c1cc(N(CCO)CCO)ccc1NCCO
not listed: [3] | [13] | [16] | [18]
inactive: all other assays above

Cc1ccncc1
not listed: [3] | [13] | [18]
inactive: all other assays above

c1ccc(Cc2ccccc2)cc1
not listed: [3] | [13] | [18]
inactive: all other assays above

NS(=O)(=O)c1cc(C(=O)O)c(NCc2ccco2)cc1Cl
not listed: [3] | [13] | [15] | [17] | [18]
inactive: all other assays above

CC(C)=CCCC(C)=CC(=O)O
active: [2] 29.8 µM
not listed: [1] | [3] | [12] | [13] | [15] | [18]
inactive: all other assays above
